Compound activity deposited in PubChem BioAssay by National Center for Advancing Translational Sciences (NCATS).
In the library only some 7.4% were active in any assay of this set; here they are far more common.
FLuc counter: firefly luciferase modulation, counter-screen for miR-21 project | P08659 | purified FLuc, Km substrates, luminescence inhibition | Potency, µM (highest dose often 57.5 µM), for inactives: at the top dose activity change, negative = inhibition, most hits filed as inhibitors | hit rate 6.9% among 360,000 | AID 588342;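 also: plate controls were vehicle for no effect and reference inhibitor for full effect; nearly all actives have a fitted effect of over 55% in size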
Target sequence (P08659 whole entry, looked up): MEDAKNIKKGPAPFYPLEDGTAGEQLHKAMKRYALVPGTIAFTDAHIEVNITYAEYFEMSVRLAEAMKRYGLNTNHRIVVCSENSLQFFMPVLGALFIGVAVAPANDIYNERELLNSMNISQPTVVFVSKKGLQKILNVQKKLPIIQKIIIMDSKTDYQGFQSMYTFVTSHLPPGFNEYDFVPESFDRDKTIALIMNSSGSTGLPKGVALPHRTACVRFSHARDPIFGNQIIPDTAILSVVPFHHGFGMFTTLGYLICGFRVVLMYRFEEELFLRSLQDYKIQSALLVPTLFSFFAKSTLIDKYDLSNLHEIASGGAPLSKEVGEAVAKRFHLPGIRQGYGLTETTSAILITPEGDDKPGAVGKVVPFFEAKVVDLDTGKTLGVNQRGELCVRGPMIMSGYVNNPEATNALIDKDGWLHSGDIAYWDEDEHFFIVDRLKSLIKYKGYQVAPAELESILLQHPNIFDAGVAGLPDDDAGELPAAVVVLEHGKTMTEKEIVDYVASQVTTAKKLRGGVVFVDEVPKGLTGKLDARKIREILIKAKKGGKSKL
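Biochemical qHTS of compounds, final roughly 60 µM downward over six points, against 10 nM purified firefly luciferase using Km concentrations of substrates (10 uM D-luciferin, 10 uM ATP) in Tris acetate pH 7.5 buffer; luminescence output.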
NPC1 promoter act: NPC1 promoter activation | Huh7 NPC1 promoter luciferase reporter, 24 h | Potency, µM (highest dose often 9.22 µM), inactives show top-dose activation, actives largely listed as activators | hit rate 2.4% among 320,000 | AID 485313; also: % of control where 0% means no effect; nearly all actives have a fitted effect of over 60% in size
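NPC1 promoter–luciferase Huh7 cells; 24 h compound; luminescence.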
p53 reactivator: re-activators of mutant p53; hit rate 0.063% among 320,000; Potency, µM (doses to about 92.2 µM), inactives show top-dose activity change, positive = activation, actives largely listed as activators; H1299 p53-A138V BP100-luciferase reporter, luminescence, 24 h; also: % of control where 0% means no effect; nearly all actives have a fitted effect of over 45% in size
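H1299 (p53-null), stable ts p53-A138V + BP100-Luc; 1000 cells/well, Opti-MEM/10% FBS; cpd 4 pt, 1:5; 24 h, 37 deg C, 5% CO2; detection reagent 10 min RT; luminescence.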
SMN2 splice enh: enhancers of SMN2 splice variant expression; HEK293 SMN2-luciferase splicing reporter, luminescence, 30-36 h; Potency, µM (titrated, usually from 46.1 µM), without a hit: at the top dose activity change, positive = activation, most hits filed as activators; hit rate 2.8% among 210,000; also: % of control where 0% means no effect; nearly all actives have a fitted effect of over 55% in size
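qHTS luciferase splicing reporter: luminescence rises when SMN2 exon 7 is included in transfected HEK293 cells. Compound exposure lasted 30-36 h at 37C, with 4.5 mM final sodium butyrate as control, followed by a ONE-Glo read.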
ELG1 genotoxic: induces genotoxicity in HEK293T cells with luciferase-tagged ELG1 | Potency, µM (series often up to 46 µM), for inactives: at the top dose activity change, positive = activation, usual class: activators | HEK293T ELG1-luciferase reporter, luminescence, 16 h | hit rate 1.3% among 330,000; also: % of control where 0% means no effect; nearly all actives have a fitted effect of over 60% in size
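HEK293T cells expressing luciferase-tagged ELG1 were treated with compound or DMSO for 16 hr at 37°C. Luciferase activity was then read after 30 min with ONE-Glo at room temperature; rising signal flags genetic stress.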
Rab9 prom act: activators of Rab9 promoter; AID 485297; hit rate 2.8% among 320,000; Huh7 Rab9 promoter-luciferase reporter, luminescence, 24 h; Potency, µM (titrated, usually from 9.22 µM), without a hit: top-dose activation, negative = inhibition, hits mostly activators; also: % of control where 0% means no effect; nearly all actives have a fitted effect of over 60% in size
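Cells were plated at 1500 per well in reduced-serum medium with 10% FBS and left 2 h. Compound in DMSO was then added for 24 h at 37 °C. Reporter signal was read by luminescence after 10 min with luciferase detection reagent.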
Starred values were filed as active, the others as inactive; u = inconclusive; x = no result given; [ ] = remark or other dose. Calls follow the shape of the dose curve; as a rule, active = well fitted curve in the direction sought with a large enough effect; inconclusive = small, poorly fitted or top-dose-only effect, or another doubt; inactive = no such curve, though single readings can be large; an effect the other way counts as inactive or inconclusive. Potency is read from the fitted curve at half-maximal effect.

SMILES	FLuc counter	NPC1 promoter act	p53 reactivator	SMN2 splice enh	ELG1 genotoxic	Rab9 prom act
N#Cc1ccccc1OCC(=O)NC(=O)NC1CCS(=O)(=O)C1 (stereo not given)	u	24%	u	x	u	u
O=C(c1cc(COc2ccc(F)cc2Cl)on1)N1CC[C@@H]2CCCC[C@H]2C1	-11%	-6%	4%	x	-1%	-2%
O=C(CSc1ncnc2c1cnn2-c1cccc(Cl)c1)NCC1CCCO1 (stereo not given)	-7%	-3%	1%	x	-14%	3%
Cn1nnnc1SCc1ccc(C(=O)Nc2ccccc2F)cc1	u	u	6%	2%	u	u
CCOc1ccc(CCNC(=O)c2ccc(CS(=O)(=O)Cc3ccccc3Cl)o2)cc1OCC	-10%	x	x	x	x	x
COC(=O)/C=C1\S/C(=N/NC(=O)c2ccccc2)NC1=O	u	0%	-3%	u	8%	-1%
O=C(Nc1onc2c1CCCC2)c1ccc(Cl)cc1	1.9µM*	x	x	8.9µM*	x	x
Cc1c(C)c2ccc(OCC(=O)Nc3ccccn3)c(C)c2oc1=O	0.034µM*	-34%	-18%	x	u	-20%
O=C(/C=C\c1ccco1)c1ccc(NC(=O)c2ccco2)cc1	11µM*	u	14%	x	u	u
CCOC(=O)N1CCN(c2ncnc3c2cnn3-c2ccc(Cl)cc2)CC1	7%	-3%	4%	-53%	1%	-1%
Brc1c(CSc2nc3ccccc3o2)nc2ncccn12	15µM*	u	u	28%	u	u
CCOc1ccc(NC(=O)c2csc3c2CCCC3)cc1	2.7µM*	2.2µM*	u	11µM*	u	3.5µM*
CCc1ccc(NC(=O)CCn2nc(C)c(S(=O)(=O)N3CCCCC3)c2C)cc1	1%	-1%	0%	x	-6%	-1%
Nc1ccc2nc(-c3ccc(-c4nc5ccc(N)cc5[nH]4)cc3)[nH]c2c1	-16%	-6%	5%	x	-5%	-1%
CC1(C)CC(=O)C2=C(C1)Nc1ccccc1N=C2	6.7µM*	-1%	u	u	11%	-3%
COc1ccc(Cn2nnc3c(=O)[nH]c(C4CCN(C(=O)c5ccc(C)cc5)CC4)nc32)cc1OC	-2%	x	x	-10%	x	x
COc1ccc(-c2noc(-c3ccccc3Cl)n2)cc1OC	2.7µM*	3.2µM*	u	5.6µM*	u	2.5µM*
Cc1ccc2nc3sc(C(=O)Nc4ccc(N5CCOCC5)cc4)c(N)c3cc2c1	-19%	-5%	10%	-21%	-6%	10%
COc1ccccc1NC(=O)Nc1nc(CC(=O)Nc2ccc(N(C)C)cc2)cs1	21µM*	0%	15%	x	u	-2%
CCOc1ccccc1NC(=O)CCc1c(C)nn(-c2ccc(N3CCCCC3)nn2)c1C	11µM*	3%	u	x	-6%	21%
COc1c(Cl)cc(Cl)cc1C(=O)Nc1cccc(-c2nc3ccccc3o2)c1C	-8%	x	x	12%	x	x
COc1ccc(OC)c(/C=N/Nc2nncn2/N=C/c2cc(OC)ccc2OC)c1	15µM*	-9%	-12%	5%	-2%	-2%
CCN(CC)c1ccc2c(C)c(Cl)c(=O)oc2c1	1%	0%	1%	x	1%	0%
CCOc1cccc(NC(=O)C2CC(=O)N(CC)C(=Nc3ccc(F)cc3)S2)c1 (stereo not given)	-2%	x	x	-7%	x	x
COc1ccc(OC)c(-c2csc(NC(=O)c3ccc4c(c3)OCO4)n2)c1	4.8µM*	17%	3%	u	-3%	4%
CSc1ccccc1OCc1cc(C(=O)N2CCN(C3CCCC3)C(=O)C2)no1	17µM*	u	11%	x	u	u
